Assay outcomes from PubChem.
Only some compounds are listed: those with a hit (about 3.9% of all), similar ones and a draw of the others.
ALR inh – blocks human ALR sulfhydryl oxidase activity | AID 485317 | inhibition, % (concentration not given with the values) | purified ALR, DTT oxidation, H2O2 HRP-luminol luminescence | P55789 | 290,000 tested, 3.8% active;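 active = mean replicate inhibition above about 79%, with every replicate also reaching it, limit read from the data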
CDK5 p35 inh – inhibitors of human CDK5/p35 kinase; Recombinant CDK5/p35, ADP-Glo luminescence, 60 min; inhibition, % at 10 µM; 330,000 tested, 0.01% active;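 active = highest replicate inhibition of at least 50% and at least 75% of replicates reaching 50%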;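 note: plate controls were DMSO neutral control for no effect and GW8510 at 10 µM for full effect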
Target sequence (Q00535 whole entry, looked up): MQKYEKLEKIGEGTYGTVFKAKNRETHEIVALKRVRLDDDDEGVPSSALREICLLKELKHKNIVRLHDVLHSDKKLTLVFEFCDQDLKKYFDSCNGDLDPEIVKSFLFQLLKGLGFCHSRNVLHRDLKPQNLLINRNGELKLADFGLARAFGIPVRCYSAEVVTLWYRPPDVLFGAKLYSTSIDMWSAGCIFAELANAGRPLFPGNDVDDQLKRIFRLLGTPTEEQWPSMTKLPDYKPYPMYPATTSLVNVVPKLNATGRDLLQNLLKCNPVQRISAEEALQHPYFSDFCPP
Target sequence (Q15078 whole entry, looked up): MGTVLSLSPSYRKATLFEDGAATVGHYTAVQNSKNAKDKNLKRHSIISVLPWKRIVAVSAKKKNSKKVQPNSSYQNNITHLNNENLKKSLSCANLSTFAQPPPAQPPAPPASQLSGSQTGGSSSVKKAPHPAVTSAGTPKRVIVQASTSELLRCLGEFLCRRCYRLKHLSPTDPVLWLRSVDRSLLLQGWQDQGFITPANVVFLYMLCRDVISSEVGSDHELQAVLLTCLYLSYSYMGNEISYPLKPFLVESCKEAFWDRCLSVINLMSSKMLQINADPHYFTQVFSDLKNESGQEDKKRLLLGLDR
CASP6 VEID inh – blocks human caspase-6 cleavage activity; P55212; purified caspase-6, Z-VEID-R110 cleavage fluorescence; 350,000 tested, 0.53% active; AID 686996; inhibition, % at 12.5 µM;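 active = mean inhibition across replicates at least about 35%, with every replicate also reaching that limit, limit read from the data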;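 note: 0% = median of neutral control wells and 100% = no fluorescence left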
NSD2 HMT inh – blocks human histone methyltransferase NSD2; O96028; NSD2 peptide methylation, AlphaScreen, 120 min; inhibition, % at 12.5 µM; 310,000 tested, 0.54% active; AID 743445; in the data active = inhibition above about 50%
Mot1-301 SUMO – SUMOylation pathway inhibition by Mot1-301 growth rescue; AID 2716; S. cerevisiae Mot1-301 growth rescue, ATP luminescence, 38.5C; percent above DMSO median, 100 means doubled; 320,000 tested, 1% active; growth rescue, % at 18.8 µM;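 active = every valid replicate shows activation above 250% relative to neutral control wells; inactive = the rest, any valid replicate at or below 250%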;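 note: OY570 slx delta 5 strain wells were the positive control but not used for scaling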
Glyco luc inh – N-linked glycosylation inhibition; D54 ERlucT glycosylation luciferase reporter, 24 h; percent of 100 nM tunicamycin response; reporter increase, % at 12.5 µM; 360,000 tested, 0.23% active; AID 588692;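 active = mean luciferase reporter signal, scaled so untreated is 0 and the glycosylation-blocking control 100, at or above a set limit in every replicate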;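 note: luciferase carries N-glycosylation sites so blocking glycosylation raises the light; 0% = median of neutral control wells and 100% = median of 100 nM tunicamycin wells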
Yeast Mot1 SUMO – inhibits SUMO pathway, affecting Mot1-301 yeast growth | shares compounds with Mot1-301 SUMO | S. cerevisiae Mot1-301 galactose growth, ATP luminescence, 24 h; -100 = growth of slx-deleted rescue strain | growth activity, percent, % at 42 µM | 2,300 tested, under 10 active | AID 493004;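 active = Signal drops as the depositor expects, and the fitted half-maximal dose is no more than ten times the top valid tested dose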;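 note: more negative values mean stronger growth rescue toward the control strain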
AlphaScreen art – AlphaScreen assay artifact in NSD2 counter-screen; AC35, µM (doses to about 10 µM), inactives show top-dose activity change, negative = signal loss; shares compounds with NSD2 HMT inh; AlphaScreen artifact counterscreen, preloaded methylated H4 peptide; 1,500 tested, 9.4% active; call rule not given here
Numbers without * were called inactive; · = no result given; + = active, no number.

SMILES	ALR inh	CDK5 p35 inh	CASP6 VEID inh	NSD2 HMT inh	Mot1-301 SUMO	Glyco luc inh	Yeast Mot1 SUMO	AlphaScreen art
COc1ccc(N2C(=O)NC(=O)/C(=C\c3ccc([N+](=O)[O-])s3)C2=O)cc1	7.3	-8.0	52.3*	51.4*	-18.7	-0.6	·	-1.8%
Cn1c(O)c(C(c2ccncc2)c2c(O)n(C)c(=S)n(C)c2=O)c(=O)n(C)c1=S	4.1	-1.4	·	0.9	-3.2	1.0	·	·
N=c1c[n+](C2CCCCC2)[n-]o1	-2.5	1.1	-2.1	-3.7	483.9*	1.7	0.6	·
CCCCCn1c(N)c(C(=O)NCc2cccs2)c2nc3ccccc3nc21	0.6	·	·	82.8*	16.0	·	·	4.4%
CC(C)c1ccc(N2C(=O)NC(=O)/C(=C\C=C\c3ccco3)C2=O)cc1	18.8	·	30.1	94.2*	-10.1	·	·	-8.3%
O=C(Cc1ccccn1)N1CCCCN2[C@H](CO)[C@@H](c3ccc(-c4ccccc4)cc3)[C@@H]2C1	·	·	-0.9	·	·	·	·	·
CC(C)Oc1ccc(C2(C#N)CC[N+](C)(C)CC2)cc1	-3.0	0.7	·	-1.9	670.3*	1.0	0.6	·
Cc1ccc(OC(=O)N(C)C[C@H]2OCc3ccccc3-c3c(n(C)c4ccccc34)C(=O)N([C@H](C)CO)C[C@@H]2C)cc1	·	·	-1.2	·	·	·	·	·
O=C(Cc1cccnc1)N1CCCCN2[C@H](CO)[C@@H](c3ccc(C#CC4CCCC4)cc3)[C@H]2C1	·	·	0.4	·	·	·	·	·
COc1ccc(N2C(=O)NC(=O)/C(=C/c3ccc([N+](=O)[O-])s3)C2=O)cc1	40.5	·	30.4	31.6	31.0	2.4	·	·
Clc1cnc(Oc2ccc(Oc3ncc(Cl)cc3Cl)cc2)c(Cl)c1	-3.6	-2.6	0.0	0.5	622.8*	1.5	0.1	·
Fc1ccc(Cn2nnnc2C(c2ccc(Cl)cc2)N2CC=C(c3ccc(F)cc3)CC2)cc1 (stereo unspecified)	0.9	-0.5	-0.6	50.8*	5.8	-7.7	·	-0.7%
CCC12CN3CCN(CC(C3)/C1=N/NC(=O)c1ccncc1)C2	-6.6	0.3	1.5	-4.6	506.7*	1.1	0.7	·
COC(=O)[C@H]1[C@H](CO)[C@H]2Cn3c(cccc3=O)[C@@H]1N2C(=O)C1CC1	·	·	-1.4	·	·	·	·	·
COCCCn1c(N)c(C(=O)NCCC(C)C)c2nc3ccccc3nc21	11.8	-2.0	·	108.7*	13.2	3.1	·	5.2%
O=C(Cc1ccccc1)N1CC2(C1)[C@H](c1ccccc1)[C@H](CO)N2Cc1cccc(F)c1	·	·	-0.4	·	·	·	·	·
COc1ccc(C#Cc2ccc([C@H]3[C@@H](CO)N4CCCCN(C(=O)Cc5ccncc5)C[C@H]34)cc2)cc1	·	·	0.1	·	·	·	·	·
CCCCNC(=O)c1c(N)n(Cc2ccc3c(c2)OCO3)c2nc3ccccc3nc12	-10.4	0.3	-1.1	68.3*	-17.3	-0.6	·	-6.1%
CCN1[C@@H]2c3ccc(-c4ccc(OC)cc4)c(=O)n3C[C@H]1[C@H](CO)[C@H]2C(=O)OC	·	·	-0.2	·	·	·	·	·
CN1C2CCC1CC(OC(=O)c1ccc([N+](=O)[O-])cc1)C2 (stereo unspecified)	·	-2.2	-3.1	-3.3	473.6*	2.3	0.1	·
O=C(Cc1cccnc1)N1CCCCN2[C@H](CO)[C@@H](c3ccc(C#CC4CC4)cc3)[C@@H]2C1	·	·	0.5	·	·	·	·	·
CCCCn1c(N)c(C(=O)OCC2CCCO2)c2nc3ccccc3nc21 (stereo unspecified)	-6.8	-0.4	9.1	82.9*	-2.3	11.5	·	0.6%
COc1ccc(OC(=O)N(C)C[C@@H]2OCc3ccccc3-c3c(n(C)c4ccccc34)C(=O)N([C@@H](C)CO)C[C@H]2C)cc1	·	·	4.0	·	·	·	·	·
[N-]=[N+]=NCCN1CCC(O)CCC1=O (stereo unspecified)	-2.4	2.7	-3.8	·	+	2.7	0.4	·
Cn1c(O)c(C(c2ccccn2)c2c(O)n(C)c(=S)n(C)c2=O)c(=O)n(C)c1=S	·	0.8	·	-1.5	476.6*	-2.0	0.5	·
